# Reference: PubChem BioAssay (Tox21)
# Where “and” joins values, the source holds several entries; their conditions need not be identical. Identical values can stand only once. Inconclusive results are not listed. Entries that show only a call come without a potency. A structure can be active in one record and inactive in another. Calls of active or inactive are those of the source. Unless noted, calls follow the shape of the dose curve; as a rule, active = well fitted curve in the direction sought with a large enough effect in the repeat runs; inconclusive = weak or mixed curves; inactive = no such curve, though single readings can be large; an effect the other way counts as inactive or inconclusive.
# Key:
# [1] = qHTS assay to identify small molecule agonists of H2AX (AID 1224845; active = well fitted activation curve with a large enough effect in the signal ratio in the repeat runs, not every such curve was filed as active; the % refers to the signal ratio; also: potency is read from the fitted curve at half-maximal effect)
# In short: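 Wild-type CHO-K1 cells, plated overnight, exposed 3hr at 37C to 15 concentrations (0.76% DMSO final). Lysed, then HTRF anti-pH2AX (S139) cryptate and anti-H2AX-d2 antibodies, 24 hr room temperature; 665/620 nm emission read.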
# [2] = qHTS assay to identify small molecule agonists of the hypoxia (HIF-1) signaling pathway (AID 1224846; active = well fitted activation curve with a large enough effect in the signal ratio in the repeat runs, not every such curve was filed as active; the % refers to the signal ratio)
# In short: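 Beta-lactamase FRET read-out (CCF4-AM substrate) from ME-180 cells carrying an HRE-driven bla reporter, after 17 hrs compound exposure at 37C/5% CO2. Cells were seeded at 2,000 per well in 0.5% dialyzed FBS medium and preincubated 5 hrs.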
# [3] = qHTS assay to identify small molecule agonists of H2AX - cell viability counter screen (AID 1224847; calls by dose curve; also: nearly all actives have a fitted effect of over 30% in size; also: potency is read from the fitted curve at half-maximal effect)
# In short: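 Cytotoxicity counter screen in wild-type CHO-K1 cells: a 3 hr compound treatment at 37C across 15 concentrations, followed by CellTiter-Glo luminescence to gauge viable cells.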
# [4] = qHTS RealTime-Glo MT Cell Viability Assay in HepG2 cells - 24 hour (AID 1224867); also: nearly all actives have a fitted effect of over 50% in size; also: potency is read from the fitted curve at half-maximal effect
# In short: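 Cells + NanoLuc/prosubstrate dispensed (600 cells/well) → 5 h at 37 C/5% CO2 → compounds in DMSO transferred → 40 h incubation at 37 C, luminescence read at 0, 8, 16, 24, 32, 40 h.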
# [5] = qHTS RealTime-Glo MT Cell Viability Assay in HEK293 cells - 32 hour (AID 1224868); also: nearly all actives have a fitted effect of over 50% in size; also: potency is read from the fitted curve at half-maximal effect
# In short: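 Tox21 10K qHTS, HEK293, 600 cells/well, RealTime-Glo reagent co-dispensed with cells; 5 h preincubation, compound by pintool, 37 C, luminescence at 0–40 h.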
# [6] = A CellTox Green Cytotoxicity Assay to monitor cytotoxicity in HEK293 cells - 0 hour (AID 1224869); also: nearly all actives have a fitted effect of over 50% in size; also: potency is read from the fitted curve at half-maximal effect
# In short: (§1)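 Read-out: fluorescence of a cell-impermeant cyanine dye staining DNA of dead cells, proportional to cytotoxicity. HEK293, 600 cells/well with reagent, compound (23 nL DMSO) added after 5 h; reads at 0, 8, 16, 24, 32, 40 h.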
# [7] = qHTS RealTime-Glo MT Cell Viability Assay in HepG2 cells - 40 hour (AID 1224870); also: nearly all actives have a fitted effect of over 50% in size; also: potency is read from the fitted curve at half-maximal effect
# In short: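 HepG2 cells (600/well) mixed with RealTime-Glo MT reagent, settled 5 h at 37 C/5% CO2 before compound addition. Nonlytic NanoLuc luminescence from viable-cell prosubstrate reduction read repeatedly during 40 h treatment at 37 C.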
# [8] = A CellTox Green Cytotoxicity Assay to monitor cytotoxicity in HEK293 cells - 40 hour (AID 1224871); also: nearly all actives have a fitted effect of over 45% in size; also: potency is read from the fitted curve at half-maximal effect
# In short: as §1
# [9] = qHTS assay to identify small molecule antagonists of the estrogen related receptor (ERR) signaling pathway from Tox21 library (AID 1224848); also: nearly all actives have a fitted effect of over 50% in size; also: potency is read from the fitted curve at half-maximal effect
# In short: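 Quantitative high-throughput format: ERR reporter cells (2,000/well) pre-incubated 6 h, treated 18 h at 37 C with compounds in DMSO alongside positive and negative controls, then read by ONE-Glo luminescence.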
# [10] = qHTS assay to identify small molecule agonists of the estrogen related receptor (ERR) signaling pathway from Tox21 library (AID 1224849; calls by dose curve; also: nearly all actives have a fitted effect of over 15% in size); conditions: ERR reporter cell line, ONE-Glo luciferase, 18 h; at 92.4 µM (top of the series) unless noted
# In short: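 Luminescence readout (ONE-Glo, 30 min RT) after 18 h compound exposure at 37 C of NTP-supplied ERR reporter cells; cells were plated 6 h before compound addition by pin tool.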
Compound,Potency [1],outcome [2],Potency [3],Potency [4],Potency [5],Potency [6],Potency [7],Potency [8],Potency [9],"activity change, positive = activation [10]"
CCCCCCCCCBr,inactive,inactive,inactive,inactive,inactive,inactive,inactive,inactive,–,–
Cc1ccc(CCl)cc1,inactive,inactive,–,inactive,inactive,inactive,inactive,inactive,inactive,–
Cc1ccc(OP(=O)(Oc2ccccc2)Oc2ccccc2)cc1,inactive,inactive,–,inactive,inactive,inactive,–,inactive,–,-20.3% (inactive)
COC[C@H](C)N(C(=O)CCl)c1c(C)csc1C,inactive,inactive,–,–,inactive,inactive,inactive,inactive,inactive,–
N#CSCSC#N,15.8 µM (active),–,51.6 µM (active) and 50 µM (active),50.1 µM (active) and 19.3 µM (active),12.6 µM (active) and 21.7 µM (active),inactive,50.1 µM (active) and 21.7 µM (active),19.3 µM (active),27.9 µM (active) and 60.5 µM (active),-81.6% (inactive) and -76.5% (inactive)
C=CC(=O)N(C)C,inactive,–,inactive,–,inactive,inactive,–,inactive,inactive,–
C[C@]12CC[C@@H]3c4ccc(OC(=O)N(CCCl)CCCl)cc4CC[C@H]3[C@@H]1CC[C@@H]2O,inactive,–,inactive,–,inactive,inactive,inactive,inactive,inactive,-21.8% [at 42.5 µM] (inactive)
Oc1c(Cl)c(Cl)cc(Cl)c1Cl,inactive,–,87.3 µM (active),inactive,47.6 µM (active),inactive,inactive,42.5 µM (active),37.5 µM (active),-59.9% (inactive)
N#Cc1c(-c2ccc(Cl)cc2)[nH]c(C(F)(F)F)c1Br,inactive,–,2.84 µM (active),inactive,1.55 µM (active),inactive,–,49 µM (active),0.344 µM (active),-60.7% (inactive)
CSCCCN=C=S,inactive,–,inactive,inactive,–,inactive,inactive,–,inactive,-13.5% (inactive)
ClC1=C(Cl)[C@]2(Cl)[C@@H]3[C@@H]4C[C@@H]([C@H]5O[C@@H]45)[C@@H]3[C@@]1(Cl)C2(Cl)Cl,17.9 µM (active),–,50.5 µM (active),–,21.9 µM (active),43.6 µM (active),–,51.9 µM (active),43.3 µM (active),-52.1% (inactive)
CC(C)CC(C)(c1ccc(O)cc1)c1ccc(O)cc1,inactive,–,101 µM (active) and 89.8 µM (active),–,39 µM (active),inactive,inactive,55.1 µM (active),54.6 µM (active) and inactive,-67.3% (inactive) and -18.5% (inactive)
CCCCOP(=O)(CCCC)OCCCC,inactive,–,inactive,inactive,–,inactive,inactive,inactive,inactive,-2.44% (inactive)
CCOc1cc(C(C)(C)C)ccc1C1COC(c2c(F)cccc2F)=N1 (centres undefined),inactive,–,30.7 µM (active),inactive,–,inactive,inactive,inactive,37.1 µM (active),-39.5% [at 42.5 µM] (inactive)
CCC(C)(C)C(=O)OC1=C(c2ccc(Cl)cc2Cl)C(=O)OC12CCCCC2,inactive,–,inactive,–,inactive,inactive,inactive,inactive,inactive,–
Cc1cc(N=Nc2ccccc2C)ccc1N,inactive,–,113 µM (active) and 89.8 µM (active),–,21.9 µM (active),inactive,–,49 µM (active),inactive,34.9% (active) and 43.7% (active)
c1ccc2cc3c(cc2c1)-c1cccc2cccc-3c12,inactive,–,inactive,inactive,inactive,inactive,inactive,inactive,inactive,–
Clc1ccc(COC(Cn2ccnc2)c2ccc(Cl)cc2Cl)cc1 (centres undefined),inactive,–,66.6 µM (active) and 56.4 µM (active),–,18.2 µM (active) and 24.4 µM (active) and 9.52 µM (active),inactive,48.8 µM (active),45.7 µM (active) and 54.7 µM (active) and inactive,20.2 µM (active) and 21.6 µM (active) and 18.8 µM (active),–
O=c1[nH]c2ccccc2n1C1CCN(CCCC(c2ccc(F)cc2)c2ccc(F)cc2)CC1,inactive,–,45 µM (active),43.6 µM (active) and inactive,17.4 µM (active) and 16.9 µM (active),inactive,30.9 µM (active) and inactive,49 µM (active) and inactive,10.9 µM (active) and 13.3 µM (active),–
Nc1ccc(Cl)cc1C(=O)c1ccccc1,inactive,–,101 µM (active),inactive,–,inactive,inactive,–,inactive,3.06% (inactive)
Clc1ccc(C(Cl)(Cl)Cl)c(Cl)c1,inactive,–,inactive,inactive,–,inactive,–,–,61.6 µM (active),-45.2% (inactive)
Clc1ccc(-c2ccccc2)cc1,inactive,–,inactive,inactive,inactive,inactive,inactive,–,inactive,3.89% (inactive)
CC1CCC(C(C)C)C(OC(=O)c2ccccc2N)C1 (centres undefined),88.5 µM (active),–,88.5 µM (active),inactive,38.4 µM (active),inactive,inactive,27.2 µM (active),53.7 µM (active),-55.4% (inactive)
Cc1cc(C(C)(C)c2cc(C)c(O)c(C)c2)cc(C)c1O,inactive,–,109 µM (active),–,18.9 µM (active),inactive,–,–,26.4 µM (active),–
COP(=O)(CCC(=O)NCO)OC,inactive,–,inactive,inactive,inactive,inactive,inactive,inactive,inactive,3.27% (inactive)
